According to PMC5540273 (PLoS ONE, 2017):

How the values were obtained:
Details in all cases: concentration: 1 μM, replicates: in singlicate; n = 1
MINK = test system: T1, MINK
T1 construct: gene MINK1

MKK7 = test system: MKK7
MKNK1 = test system: MKNK1
MKNK2 = test system: MKNK2
MLCK = test system: T2, MLCK
T2 construct: gene MYLK3

MLK1 = test system: T3, MLK1
T3 construct: gene MAP3K9

MLK2 = test system: MLK2
MLK3 = test system: MLK3
MRCKA = test system: MRCKA
MRCKB = test system: T4, MRCKB
T4 construct: gene CDC42BPB

MST1R = test system: MST1R
MST1 = test system: T5, MST1
T5 construct: gene STK4

MST2 = test system: T6, MST2
T6 construct: gene STK3

MST3 = test system: T7, MST3
T7 construct: gene STK24

MST4 = test system: MST4
MTOR = test system: MTOR
MUSK = test system: MUSK
MYLK2 = test system: MYLK2
MYLK4 = test system: MYLK4
MYLK = test system: MYLK
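Also: KINOMEscan kinase panel screen.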

Compound | %Inh (MINK) [%] | %Inh (MKK7) [%] | %Inh (MKNK1) [%] | %Inh (MKNK2) [%] | %Inh (MLCK) [%] | %Inh (MLK1) [%] | %Inh (MLK2) [%] | %Inh (MLK3) [%] | %Inh (MRCKA) [%] | %Inh (MRCKB) [%] | %Inh (MST1R) [%] | %Inh (MST1) [%] | %Inh (MST2) [%] | %Inh (MST3) [%] | %Inh (MST4) [%] | %Inh (MTOR) [%] | %Inh (MUSK) [%] | %Inh (MYLK2) [%] | %Inh (MYLK4) [%] | %Inh (MYLK) [%]
COC(=O)c1cccc(NC(=O)NC2CCN(c3ccnc(Nc4ccc(OC)cc4)n3)C2)c1 (stereo not drawn) [GSK1379746] | 0 | 7 | 3 | 2 | 4 | 0 | 0 | 0 | 24 | 0 | 42 | 0 | 10 | 0 | 0 | 19 | 0 | 4 | 0 | 0
CNc1cc(-c2ccc3c(N)n[nH]c3c2)nc(N)n1 [GSK2224810] | 29 | 0 | 4 | 31 | 73 | 7 | 0 | 2 | 6 | 8 | 27 | 0 | 0 | 24 | 0 | 0 | 0 | 64 | 56 | 10
COc1ccc(Nc2nccc(NCCNC(=O)Nc3cc(C)ccc3C)n2)cc1 [GSK1379899] | 0 | 0 | 0 | 0 | 0 | 0 | 36 | 5 | 1 | 0 | 15 | 8 | 0 | 0 | 0 | 0 | 0 | 14 | 0 | 0
CC(C)c1cc(-c2ccc3c(N)n[nH]c3c2)nc(N)n1 [GSK2250882] | 21 | 0 | 36 | 82 | 16 | 0 | 0 | 18 | 12 | 0 | 3 | 0 | 0 | 8 | 0 | 11 | 0 | 23 | 39 | 26
COC(=O)C(NC(=O)NC1CCN(c2ccnc(Nc3ccc(F)cc3)n2)C1)c1ccccc1 (stereo not drawn) [GSK1379712] | 7 | 32 | 24 | 6 | 5 | 0 | 0 | 6 | 10 | 0 | 35 | 0 | 28 | 3 | 0 | 31 | 12 | 10 | 13 | 12
COc1nccc(-c2c(-c3ccc(F)cc3)ncn2CCCN2CCOCC2)n1 [SB-282852] | 0 | 23 | 54 | 42 | 0 | 0 | 0 | 0 | 12 | 0 | 0 | 0 | 22 | 0 | 0 | 0 | 0 | 56 | 0 | 18
Cc1c(Cn2c(C)c(C)n3c(=O)cc(N4CCOCC4)nc23)cccc1C(F)(F)F [GSK2328680] | 0 | 0 | 0 | 0 | 0 | 0 | 0 | 8 | 0 | 6 | 12 | 2 | 0 | 6 | 0 | 32 | 45 | 7 | 0 | 14
Cc1ccc(-c2nc(Nc3ccncc3)c3ccccc3n2)s1 [GSK189015] | 2 | 0 | 5 | 17 | 14 | 6 | 49 | 5 | 24 | 21 | 37 | 6 | 21 | 11 | 5 | 10 | 17 | 26 | 7 | 19
Cc1ccc(NC(=O)c2ccc(Cl)cc2)cc1-c1ccc(C(=O)Nc2ccncc2)cc1 [GSK1398467] | 0 | 0 | 0 | 12 | 0 | 0 | 9 | 15 | 9 | 3 | 28 | 9 | 0 | 4 | 0 | 0 | 2 | 0 | 0 | 2
COc1ccc(Nc2nccc(N3CCC(NC(=O)c4cc5ccccc5s4)C3)n2)cc1 (stereo not drawn) [GSK1379738] | 0 | 26 | 22 | 11 | 0 | 0 | 0 | 0 | 12 | 0 | 27 | 0 | 0 | 0 | 0 | 15 | 0 | 0 | 3 | 11
Fc1ccc(-c2nc[nH]c2-c2ccncc2)cc1 [SB-217360] | 58 | 9 | 0 | 0 | 0 | 0 | 30 | 1 | 37 | 27 | 0 | 13 | 0 | 0 | 0 | 4 | 0 | 0 | 0 | 3
COc1cc2ncnc(Nc3cccc(Br)c3)c2cc1OC.Cl [GI230329] | 40 | 0 |  | 56 | 19 | 0 | 0 | 24 | 8 | 0 | 30 | 0 | 0 | 1 | 0 | 0 | 0 | 7 | 5 | 0
O=C1NC(=O)C(c2ccc(Cl)cc2)=C1Nc1cccc(Cl)c1 [SB-317651] | 0 | 0 | 14 | 56 | 0 | 0 | 0 | 1 | 0 | 0 | 9 | 6 | 43 | 13 | 0 | 8 | 7 | 30 | 0 | 0
CC(C)c1ccc(O)cc1Nc1ccnc2ccc(C(F)(F)F)cc12 [GW482059] | 0 | 0 | 2 | 10 | 0 | 0 | 5 | 13 | 0 | 0 | 0 | 0 | 0 | 0 | 0 | 6 | 3 | 3 | 0 | 3
Cn1cncc1-c1cc2c(Nc3ccc(OCc4ccccc4)cc3)ncnc2cn1 [GW281179] | 0 | 11 | 0 | 47 | 0 | 0 | 0 | 15 | 21 | 0 | 49 | 0 | 0 | 0 | 0 | 3 | 12 | 10 | 0 | 9
O=C(Nc1n[nH]c2cc(-c3ccsc3)ccc12)C1CC1 [SB-732932] | 67 | 8 | 0 | 54 | 65 | 3 | 0 | 0 | 13 | 0 | 22 | 0 | 34 | 16 | 27 | 0 | 11 | 97.1 | 22 | 24
Cn1cnc2c(N)ncnc21 [SKF-97623] | 0 | 0 | 38 | 0 | 0 | 0 | 0 | 0 | 12 | 0 | 0 | 0 | 24 | 0 | 0 | 4 | 0 | 0 | 0 | 0
CCCCc1nn2ncccc2c1-c1ccnc(NC2CC2)n1 [GW684374] | 7 | 0 | 0 | 0 | 0 | 0 | 0 | 0 | 0 | 0 | 38 | 0 | 15 | 0 | 0 | 5 | 19 | 0 | 52 | 0
CNCc1ccc2nc(NC(=O)c3ccc(C(C)(C)C)cc3)cn2c1 | 53 | 8 | 17 | 10 | 14 | 8 | 0 | 6 | 6 | 14 | 18 | 16 | 25 | 7 | 24 | 2 | 0 | 7 | 1 | 24
COc1ccc(CSc2nnc(-c3ccc4nccn4c3)o2)cc1C(F)(F)F | 12 | 0 | 0 | 0 | 2 | 0 | 4 | 3 | 3 | 20 | 0 | 0 | 0 | 15 | 7 | 0 | 9 | 8 | 21 | 0
